In PubChem BioAssay (NCI):
This is part of a sample that, as a whole, favours compounds with a hit. Of some 83,000 tested, about 20% had one in any assay.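 Each cell line was grown in a 96-well plate and treated with one concentration of compound for 48 hours. Values below 10 were considered active.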 Active and inactive are the calls of the source.

Assays:
Test in all cases: NCI-60 one-dose screen, 48 h (100 = growth as untreated, 0 = no growth, -100 = all killed)
Settings in all cases: 10 µM unless noted
NCI-H23 lung = tested on: NCI-H23 lung
NCI-H226 lung = tested on: NCI-H226 lung
NCI-H322M lung = tested on: NCI-H322M lung
HOP-62 NSCLC = tested on: HOP-62 NSCLC
NCI-H460 lung = tested on: NCI-H460 lung
HOP-92 NSCLC = tested on: HOP-92 NSCLC
NCI-H522 lung = tested on: NCI-H522 lung
A549/ATCC NSCLC = tested on: A549/ATCC NSCLC
786-0 renal = tested on: 786-0 renal
COLO 205 colon = tested on: COLO 205 colon
DU-145 prostate = tested on: DU-145 prostate
K-562 leukemia = tested on: K-562 leukemia
MALME-3M melanoma = tested on: MALME-3M melanoma
MDA-MB-231 breast = tested on: MDA-MB-231 breast
RXF 393 renal = tested on: RXF 393 renal
SF-268 CNS = tested on: SF-268 CNS
SF-295 CNS = tested on: SF-295 CNS
SF-539 CNS = tested on: SF-539 CNS
UACC-257 melanoma = tested on: UACC-257 melanoma
M14 melanoma = tested on: M14 melanoma

Measured: growth

Clc1ccc(C(Cn2ccnc2)OCc2ccsc2Cl)c(Cl)c1 (stereo not given)
inactive: NCI-H23 lung 37.9% | NCI-H226 lung 63% | NCI-H322M lung 88.2% | HOP-62 NSCLC 73.6% | NCI-H460 lung 57.7% | HOP-92 NSCLC 28.7% | NCI-H522 lung 35.1% | A549/ATCC NSCLC 56.1% | 786-0 renal 55.6% | COLO 205 colon 62.9% | DU-145 prostate 90.3% | K-562 leukemia 16% | MALME-3M melanoma 65.8% | MDA-MB-231 breast 70.9% | RXF 393 renal 27.8% | SF-268 CNS 67.5% | SF-295 CNS 37.6% | SF-539 CNS 72.5% | UACC-257 melanoma 59.7% | M14 melanoma 41.4%

Cc1cc(Nc2ncnc3ccc(NC4=NC(C)(C)CO4)cc23)ccc1Oc1ccn2ncnc2c1
active: NCI-H322M lung 5.34% | HOP-92 NSCLC 9.05% | NCI-H522 lung 6.43% | COLO 205 colon -60.7% | MALME-3M melanoma -8.78% | MDA-MB-231 breast -4.62% | RXF 393 renal 0.527% | UACC-257 melanoma 4.04% | M14 melanoma 8.95%
inactive: NCI-H23 lung 35.6% | NCI-H226 lung 47% | HOP-62 NSCLC 22.3% | NCI-H460 lung 26.9% | A549/ATCC NSCLC 20.7% | 786-0 renal 29.7% | DU-145 prostate 35.2% | K-562 leukemia 10% | SF-268 CNS 41.8% | SF-295 CNS 52.7% | SF-539 CNS 30.4%

O=C(Nc1nc2cccc(-c3ccc(CN4CCS(=O)(=O)CC4)cc3)n2n1)C1CC1
active: NCI-H460 lung 5.79% | NCI-H522 lung 6.67%
inactive: NCI-H23 lung 65.2% | NCI-H226 lung 55.9% | NCI-H322M lung 87.6% | HOP-62 NSCLC 57.3% | HOP-92 NSCLC 96.3% | A549/ATCC NSCLC 60.1% | 786-0 renal 85.5% | COLO 205 colon 59.5% | DU-145 prostate 35.4% | K-562 leukemia 36.5% | MALME-3M melanoma 105% | MDA-MB-231 breast 81.8% | RXF 393 renal 50.7% | SF-268 CNS 70.7% | SF-295 CNS 88.8% | SF-539 CNS 79.1% | UACC-257 melanoma 86.2% | M14 melanoma 90.8%

CCOc1cc2ncc(C#N)c(Nc3ccc(F)c(Cl)c3)c2cc1NC(=O)/C=C/CN(C)C
active: NCI-H23 lung -28.5% | NCI-H226 lung -56.5% | NCI-H322M lung 0.98% | HOP-62 NSCLC -27.7% | NCI-H460 lung -44% | HOP-92 NSCLC -30% | NCI-H522 lung -57.5% | A549/ATCC NSCLC -30.6% | 786-0 renal -68.5% | COLO 205 colon -83.2% | DU-145 prostate -56.6% | K-562 leukemia -16.4% | MALME-3M melanoma -77.5% | MDA-MB-231 breast -38.8% | RXF 393 renal -83% | SF-268 CNS -19.9% | SF-295 CNS 9.82% | SF-539 CNS -85.9% | UACC-257 melanoma -63% | M14 melanoma -83.1%

O=C(c1ccc(/C=C/c2n[nH]c3ccccc23)cc1)N1CCNCC1
active: NCI-H226 lung 3.94% | HOP-92 NSCLC -3.02% | COLO 205 colon -42% | RXF 393 renal -15.4% | SF-539 CNS -12%
inactive: NCI-H23 lung 24.8% | NCI-H322M lung 33.5% | HOP-62 NSCLC 16.5% | NCI-H460 lung 10.7% | NCI-H522 lung 36.2% | A549/ATCC NSCLC 22.4% | 786-0 renal 37.7% | DU-145 prostate 39.6% | K-562 leukemia 12.4% | MALME-3M melanoma 10.4% | MDA-MB-231 breast 27.1% | SF-268 CNS 39.2% | SF-295 CNS 51.4% | UACC-257 melanoma 35.9% | M14 melanoma 27.8%

COc1cc2nccc(Oc3ccc(NC(=O)C4(C(=O)Nc5ccc(F)cc5)CC4)cc3)c2cc1OC
active: HOP-62 NSCLC 9.04% | NCI-H460 lung 6.12% | HOP-92 NSCLC -36.9% | A549/ATCC NSCLC 2.35% | COLO 205 colon -44.7% | K-562 leukemia 0.49% | MALME-3M melanoma 0.11% | MDA-MB-231 breast 4.99% | RXF 393 renal -25.5% | SF-295 CNS -8.99% | SF-539 CNS -10.2% | UACC-257 melanoma -12.6% | M14 melanoma -11.6%
inactive: NCI-H23 lung 14.4% | NCI-H226 lung 11.7% | NCI-H322M lung 12.1% | NCI-H522 lung 11.4% | 786-0 renal 13.1% | DU-145 prostate 27.3% | SF-268 CNS 34%

CO[C@H]1C[C@@H]2CC[C@@H](C)[C@@](O)(O2)C(=O)C(=O)N2CCCC[C@H]2C(=O)O[C@H]([C@H](C)C[C@@H]2CC[C@@H](OC(=O)C(C)(CO)CO)[C@H](OC)C2)CC(=O)[C@H](C)/C=C(\C)[C@@H](O)[C@@H](OC)C(=O)[C@H](C)C[C@H](C)\C=C/C=C/C=C/1C
active: HOP-92 NSCLC 9.36% | RXF 393 renal -16.3% | SF-539 CNS 4.68%
inactive: NCI-H23 lung 44.4% | NCI-H226 lung 34.3% | NCI-H322M lung 38.5% | HOP-62 NSCLC 21.8% | NCI-H460 lung 22.6% | NCI-H522 lung 22.7% | A549/ATCC NSCLC 22% | 786-0 renal 26.2% | COLO 205 colon 28.5% | DU-145 prostate 37.7% | K-562 leukemia 18.3% | MALME-3M melanoma 24% | MDA-MB-231 breast 24.8% | SF-268 CNS 30.9% | SF-295 CNS 13.6% | UACC-257 melanoma 30.4% | M14 melanoma 32.3%

C[C@@H](Nc1cc(F)cc(F)c1)c1cc(C(=O)N(C)C)cc2c(=O)cc(N3CCOCC3)oc12
inactive: NCI-H23 lung 76.6% | NCI-H226 lung 83.7% | NCI-H322M lung 31.5% | HOP-62 NSCLC 59.3% | NCI-H460 lung 43.1% | HOP-92 NSCLC 27.3% | NCI-H522 lung 59.7% | A549/ATCC NSCLC 34.9% | 786-0 renal 12.7% | COLO 205 colon 46.6% | DU-145 prostate 68.2% | K-562 leukemia 87.6% | MALME-3M melanoma 68.9% | MDA-MB-231 breast 82.4% | SF-268 CNS 56.8% | SF-295 CNS 14.8% | SF-539 CNS 24.1% | UACC-257 melanoma 35.2% | M14 melanoma 69.2%
active: RXF 393 renal -16.4%
